AC50 and outcome data for five compounds are collected here from PubChem BioAssay (EPA / NIEHS).

As a reminder, the AC50 is the concentration at which the activity in the assay is half-maximal.

Read-out in test [1]: Cytochrome P450 2B6 (Homo sapiens) (UniProt P20813)
Put plainly: CLD_CYP2B6_24hr: CellzDirect (CLD) Gene Expression Assay for xenobiotic metabolism (CYP2B6) at 24 hours (AID 2283686). In short, it runs like this: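 qNPA chemiluminescent measurement of mRNA at 24 hours in human primary hepatocyte cultures from two donor preparations, with daily fresh dosing and 0.2% DMSO vehicle as baseline. Morphology-based cytotoxicity flagged yes/no.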

Read-out in test [2]: Cytochrome P450 2C9 (Homo sapiens) (UniProt P11712)
Put plainly: CLD_CYP2C9_24hr: CellzDirect (CLD) Gene Expression Assay for xenobiotic metabolism (CYP2C9) at 24 hours (AID 2283688). In short, it runs like this:
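Induction of CYP2C9 mRNA was quantified by quantitative nuclease protection assay (chemiluminescence), gain of signal versus 0.2% DMSO vehicle, 24 h after dosing. Human primary hepatocytes (two donors) received fresh chemical daily at multiple concentrations; morphology-based cytotoxicity flagged yes/no.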

Read-out in test [3]: Cytochrome P450 3A4 (Homo sapiens) (UniProt P08684)
Put plainly: CLD_CYP3A4_24hr: CellzDirect (CLD) Gene Expression Assay for xenobiotic metabolism (CYP3A4) at 24 hours (AID 2283689). The method in brief:
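CYP3A4 mRNA induction read by quantitative nuclease protection (chemiluminescence) 24 hr after dosing. Cultured human hepatocytes (two donor preparations) treated daily, vehicle 0.2% DMSO; phase-contrast morphology annotates cytotoxicity.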

Read-out in test [4]: organic anion transporter (SLCO1B1), SLCO1B1 (gene 10599)
Put plainly: CLD_SLCO1B1_24hr: CellzDirect (CLD) Gene Expression Assay for organic anion transporter (SLCO1B1) at 24 hours (AID 2283690). The method in brief: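 SLCO1B1 mRNA induction read at 24 h by quantitative nuclease protection assay (chemiluminescence), analyzed against DMSO baseline. Human hepatocyte cultures from separate donors received fresh dosing solutions daily; vehicle 0.2% DMSO; cytotoxicity flagged by phase-contrast morphology.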

Read-out in test [5]: sulfotransferase (SULT2A), SULT2A1 (gene 6822)
Put plainly: CLD_SULT2A_24hr: CellzDirect (CLD) Gene Expression Assay for sulfotransferase (SULT2A) at 24 hours (AID 2283694). The method in brief:
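mRNA is measured by qNPA: probe hybridisation, S1 nuclease digestion, chemiluminescence, in lysates from human primary hepatocytes harvested 24 h after daily dosing. Vehicle was 0.2% DMSO. Phase-contrast microscopy flagged cytotoxicity (yes/no).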

Read-out in test [6]: ABC Transporter (ABCB1), ABCB1 (gene 5243)
Put plainly: CLD_ABCB1_48hr: CellzDirect (CLD) Gene Expression Assay for ABC Transporter (ABCB1) at 48 hours (AID 2283695). In short, it runs like this:
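ABCB1 mRNA was measured by quantitative nuclease protection assay (chemiluminescence) 48 h after dosing. Human hepatocyte cultures from two separate donors received fresh dosing solutions daily for two days, with 0.2% DMSO as vehicle. Positive-direction fit against DMSO.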

Read-out in test [7]: glucuronosyltransferase (UGT1A1), UGT1A1 (gene 54658)
Briefly: CLD_UGT1A1_24hr: CellzDirect (CLD) Gene Expression Assay for glucuronosyltransferase (UGT1A1) at 24 hours (AID 2283696). The method in brief:
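UGT1A1 transcript induction was measured by quantitative nuclease protection assay (chemiluminescence) in human hepatocyte cultures 24 h after daily fresh dosing, with 0.2% DMSO as vehicle and baseline.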

Read-out in test [8]: Cytochrome P450 3A4 (Homo sapiens) (UniProt P08684)
Put plainly: CLD_CYP3A4_48hr: CellzDirect (CLD) Gene Expression Assay for xenobiotic metabolism (CYP3A4) at 48 hours (AID 2283698). In short, it runs like this: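 CYP3A4 induction read by qNPA chemiluminescence after 48 h, with fresh dosing solutions on consecutive days, in cultured human hepatocytes (two donors). Vehicle 0.2% DMSO as baseline; microscopy-based cytotoxicity annotated yes/no alongside data.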

Read-out in test [9]: Cytochrome P450 2B6 (Homo sapiens) (UniProt P20813)
Briefly: CLD_CYP2B6_48hr: CellzDirect (CLD) Gene Expression Assay for xenobiotic metabolism (CYP2B6) at 48 hours (AID 2283699).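 Note: actives raise transcript level above DMSO so potency reflects induction.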 In short, it runs like this: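 CYP2B6 transcript induction, read by quantitative nuclease protection (S1 digestion, chemiluminescent detection) 48 h after dosing, is fitted upward against 0.2% DMSO. Cultured human liver primary cells, two donor preparations, received fresh chemical daily over multiple concentrations.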

Read-out in test [10]: Cytochrome P450 2C9 (Homo sapiens) (UniProt P11712)
Put plainly: CLD_CYP2C9_48hr: CellzDirect (CLD) Gene Expression Assay for xenobiotic metabolism (CYP2C9) at 48 hours (AID 2283701; active = hit-call score of the fitted dose curve at least 0.9, where 1 is the maximum; inactive = score below 0.9). In short, it runs like this: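 mRNA level measured by quantitative nuclease protection (S1 digestion, chemiluminescent detection) in lysates of human primary hepatocytes exposed 48 h with daily re-dosing. Induction fitted positively versus 0.2% DMSO; morphology-based cytotoxicity flagged yes/no.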

Read-out in test [11]: xenobiotic metabolism (CYP1A2), CYP1A2 (gene 1544)
Briefly: CLD_CYP1A2_48hr: CellzDirect (CLD) Gene Expression Assay for xenobiotic metabolism (CYP1A2) at 48 hours (AID 2283703). In short, it runs like this:
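Cytotoxicity was flagged yes/no from morphology, while CYP1A2 transcript induction was detected by qNPA chemiluminescence after a 48-hour exposure. Human primary hepatocyte cultures from separate donors received fresh dosing solutions daily over two days, with 0.2% DMSO as vehicle and baseline.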

Read-out in test [12]: Broad substrate specificity ATP-binding cassette transporter ABCG2 (Homo sapiens) (UniProt Q9UNQ0)
Put plainly: CLD_ABCG2_48hr: CellzDirect (CLD) Gene Expression Assay for ABC Transporter (ABCG2) at 48 hours (AID 2283704). The method in brief:
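ABCG2 transcript measured at 48 h by quantitative nuclease protection (chemiluminescent) and fitted for increase relative to 0.2% DMSO. Hepatocyte cultures from separate donors got fresh compound daily over two days; morphology annotated cytotoxicity.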

Read-out in test [13]: xenobiotic metabolism (CYP1A1), CYP1A1 (gene 1543)
Put plainly: CLD_CYP1A1_48hr: CellzDirect (CLD) Gene Expression Assay for xenobiotic metabolism (CYP1A1) at 48 hours (AID 2283705). In short, it runs like this: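 CYP1A1 transcript measured by quantitative nuclease protection (chemiluminescent) 48 h after two daily treatments of human hepatocyte cultures, versus 0.2% DMSO. Morphology-based cytotoxicity flags accompany data; two donor preparations used.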

Read-out in test [14]: Cytochrome P450 2C19 (Homo sapiens) (UniProt P33261)
Briefly: CLD_CYP2C19_24hr: CellzDirect (CLD) Gene Expression Assay for xenobiotic metabolism (CYP2C19) at 24 hours (AID 2283687).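 Note: activity means mRNA induction above DMSO vehicle baseline.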 In short, it runs like this: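 CYP2C19 mRNA was quantified by qNPA chemiluminescence after 24 h of daily dosing of cultured human primary hepatocytes from two donors; vehicle was 0.2% DMSO, and increases over DMSO baseline were fitted.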

Read-out in test [15]: Glyceraldehyde-3-phosphate dehydrogenase (Homo sapiens) (UniProt P04406)
Put plainly: CLD_GAPDH_24hr: CellzDirect (CLD) Gene Expression Assay for Baseline Control (Glyceraldehyde 3-phosphate dehydrogenase) at 24 hours (AID 2283692). In short, it runs like this: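 GAPDH baseline-control readout: qNPA chemiluminescent mRNA signal in human primary hepatocytes harvested 24 h after daily dosing, normalised to 0.2% DMSO with positive fitting direction; cytotoxicity annotated by phase-contrast morphology.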

Read-out in test [16]: ABC Transporter (ABCB11), ABCB11 (gene 8647)
Briefly: CLD_ABCB11_48hr: CellzDirect (CLD) Gene Expression Assay for ABC Transporter (ABCB11) at 48 hours (AID 2283697). In short, it runs like this: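 Induction of ABCB11 mRNA relative to 0.2% DMSO, measured at 48 h by qNPA chemiluminescence. Cultured human hepatocytes (two donors) received fresh dosing solutions at several concentrations on two consecutive days.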

Test [17] in a line: CLD_ACTIN_48hr: CellzDirect (CLD) Gene Expression Assay for Baseline Control (Actin) at 48 hours (AID 2283702). In short, it runs like this:
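Background-control actin mRNA read by qNPA chemiluminescence at 48 h. Human hepatocyte cultures from two donors received fresh multi-concentration chemical doses daily for two days; 0.2% DMSO served as vehicle baseline.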

Read-out in test [18]: HMG-CoA synthase (HMGCS2), HMGCS2 (gene 3158)
Put plainly: CLD_HMGCS2_24hr: CellzDirect (CLD) Gene Expression Assay for HMG-CoA synthase (HMGCS2) at 24 hours (AID 2283691). In short, it runs like this: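 qNPA with S1 nuclease digestion and chemiluminescent detection gave HMGCS2 transcript levels, fitted upward against 0.2% DMSO vehicle. Cultured human hepatocytes (two donors) received fresh compound daily and were harvested at 24 h; phase-contrast morphology flagged cytotoxicity.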

Read-out in test [19]: alkyl and aryl transferase (GSTA2), GSTA2 (gene 2939)
Briefly: CLD_GSTA2_24hr: CellzDirect (CLD) Gene Expression Assay for alkyl and aryl transferase (GSTA2) at 24 hours (AID 2283693). In short, it runs like this:
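GSTA2 transcript levels were quantified by quantitative nuclease protection assay in primary human hepatocytes 24 h after daily dosing with fresh solutions at multiple concentrations; 0.2% DMSO vehicle as baseline, cytotoxicity flagged morphologically.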

Read-out in test [20]: Cytochrome P450 2C19 (Homo sapiens) (UniProt P33261)
Put plainly: CLD_CYP2C19_48hr: CellzDirect (CLD) Gene Expression Assay for xenobiotic metabolism (CYP2C19) at 48 hours (AID 2283700).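 Note: fitted upward so actives raise CYP2C19 mRNA above the 0.2% DMSO vehicle.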 In short, it runs like this:
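CYP2C19 mRNA induction read by chemiluminescent quantitative nuclease protection assay after 48 h, with fresh compound added daily for two days to cultured human liver hepatocytes. Activity fitted upward against 0.2% DMSO vehicle.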

Structures are written as SMILES. Results filed as inconclusive are left out. The source made the active and inactive calls. Rule for the calls, unless noted: active = hit-call score of the fitted dose curve at least 0.9, where 1 is the maximum; inconclusive = response in the unintended direction; inactive = score below 0.9.

Broad substrate specificity ATP-binding cassette transporter ABCG2 (Homo sapiens), sequence (Q9UNQ0 whole entry, looked up): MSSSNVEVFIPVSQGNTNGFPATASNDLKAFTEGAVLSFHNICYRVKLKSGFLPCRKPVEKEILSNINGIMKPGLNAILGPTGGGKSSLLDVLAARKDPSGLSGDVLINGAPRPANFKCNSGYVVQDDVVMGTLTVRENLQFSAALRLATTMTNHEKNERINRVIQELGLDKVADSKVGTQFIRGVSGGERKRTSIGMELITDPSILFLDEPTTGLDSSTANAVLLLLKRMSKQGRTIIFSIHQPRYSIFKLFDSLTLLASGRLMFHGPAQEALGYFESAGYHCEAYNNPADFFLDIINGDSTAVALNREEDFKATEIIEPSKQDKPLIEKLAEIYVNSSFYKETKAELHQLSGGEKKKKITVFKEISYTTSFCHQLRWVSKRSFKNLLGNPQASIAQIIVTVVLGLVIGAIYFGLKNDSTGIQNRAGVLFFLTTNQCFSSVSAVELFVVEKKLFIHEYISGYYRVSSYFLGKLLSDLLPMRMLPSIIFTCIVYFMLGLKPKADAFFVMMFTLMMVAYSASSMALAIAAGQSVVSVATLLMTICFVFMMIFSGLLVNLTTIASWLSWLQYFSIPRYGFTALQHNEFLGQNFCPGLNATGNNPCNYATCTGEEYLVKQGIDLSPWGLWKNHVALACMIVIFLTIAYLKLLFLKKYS
Cytochrome P450 2C19 (Homo sapiens), sequence (P33261 whole entry, looked up): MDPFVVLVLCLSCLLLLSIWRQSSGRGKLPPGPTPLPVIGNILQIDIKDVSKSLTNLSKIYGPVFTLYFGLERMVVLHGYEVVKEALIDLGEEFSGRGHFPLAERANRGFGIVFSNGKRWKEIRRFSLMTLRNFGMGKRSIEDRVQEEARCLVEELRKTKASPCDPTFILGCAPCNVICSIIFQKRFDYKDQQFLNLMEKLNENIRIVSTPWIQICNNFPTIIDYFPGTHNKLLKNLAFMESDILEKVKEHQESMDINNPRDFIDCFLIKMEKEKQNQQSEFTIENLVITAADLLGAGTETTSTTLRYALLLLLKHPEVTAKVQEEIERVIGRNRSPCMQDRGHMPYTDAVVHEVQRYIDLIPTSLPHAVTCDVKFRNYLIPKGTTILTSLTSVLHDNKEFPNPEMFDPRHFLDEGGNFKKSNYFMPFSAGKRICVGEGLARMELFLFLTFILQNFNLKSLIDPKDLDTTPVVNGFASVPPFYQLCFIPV
Glyceraldehyde-3-phosphate dehydrogenase (Homo sapiens), sequence (P04406 whole entry, looked up): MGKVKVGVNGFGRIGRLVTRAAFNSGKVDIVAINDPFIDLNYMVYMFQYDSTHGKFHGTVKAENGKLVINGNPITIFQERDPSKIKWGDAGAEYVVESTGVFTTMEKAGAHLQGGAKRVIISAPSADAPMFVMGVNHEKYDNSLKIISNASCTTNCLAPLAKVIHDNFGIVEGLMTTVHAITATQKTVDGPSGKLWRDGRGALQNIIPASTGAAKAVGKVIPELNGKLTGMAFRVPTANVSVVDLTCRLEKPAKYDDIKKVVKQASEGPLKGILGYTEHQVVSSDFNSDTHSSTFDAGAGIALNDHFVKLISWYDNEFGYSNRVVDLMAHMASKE
Cytochrome P450 3A4 (Homo sapiens), sequence (P08684 whole entry, looked up): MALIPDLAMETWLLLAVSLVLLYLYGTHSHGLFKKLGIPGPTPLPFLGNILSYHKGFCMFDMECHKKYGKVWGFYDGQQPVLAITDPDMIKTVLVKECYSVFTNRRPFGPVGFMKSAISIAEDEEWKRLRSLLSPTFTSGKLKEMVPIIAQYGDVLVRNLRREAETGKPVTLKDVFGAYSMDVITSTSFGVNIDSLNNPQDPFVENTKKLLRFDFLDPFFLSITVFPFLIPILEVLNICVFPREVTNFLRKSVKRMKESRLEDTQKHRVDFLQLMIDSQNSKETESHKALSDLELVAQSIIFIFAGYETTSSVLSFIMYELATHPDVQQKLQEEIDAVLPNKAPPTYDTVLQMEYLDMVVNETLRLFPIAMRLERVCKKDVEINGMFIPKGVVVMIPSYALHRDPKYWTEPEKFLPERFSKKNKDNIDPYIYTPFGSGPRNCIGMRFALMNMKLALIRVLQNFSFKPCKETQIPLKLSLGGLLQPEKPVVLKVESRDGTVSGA

Consider `CCC(C)(CC)c1cc(NC(=O)c2c(OC)cccc2OC)on1`, for which the AC50 was 0.259 µM (active) in test [1]; 0.0271 µM (active) in test [3]; 0.126 µM (active) in test [8]; 0.26 µM (active) in [9]; 4.25 µM (active) in test [11]; 3.98 µM (active) in test [13]. For the same compound, the result in test [2], in test [4], in test [5], in test [6], in test [7] and in test [10] was inactive. The outcome in test [12] was inactive.

Take `CN(C)c1nc(=O)n(C2CCCCC2)c(=O)n1C`: the outcome in [1], in [14], in test [4], in test [15], in test [5] and in test [7] was inactive. The outcome in [16], in [8], in test [17] and in test [11] was inactive. In addition, in [3], the concentration at half-maximal activity (AC50) is 3.97 µM (active).

In the case of `CCSC(=O)N(CC)C1CCCCC1`, the AC50 in test [1] is 6.17 µM (active); in test [3] it was 0.000663 µM (active); in test [8] it was 0.000988 µM (active); in test [9], 0.000515 µM (active). Moreover, the outcome in [14], in test [4], in test [18], in [15], in test [19] and in test [6] was inactive. Also, the outcome in test [7], in test [16], in test [20], in test [10] and in test [11] was inactive.

For the compound `Cc1ccccc1CO[C@@H]1C[C@@]2(C(C)C)CC[C@]1(C)O2`, the AC50 was 3.91 µM (active) in test [1]; 20 µM (active) in test [3]; 5.18 µM (active) in test [7]; 10.4 µM (active) in [8]; 4.16 µM (active) in test [9]; 11.5 µM (active) in test [11]. Also, the compound was called inactive in test [14], in [2], in [4], in test [5], in [6] and in test [20]. Moreover, the outcome in test [12] and in test [13] was inactive.

Turning to `CCNc1nc(NC(C)C)nc(SC)n1`, the concentration at half-maximal activity (AC50) was 0.92 µM (active) in test [1]; 4.22 µM (active) in test [3]; 5.88 µM (active) in [8]; 1.9 µM (active) in test [9]; 9.24 µM (active) in [13]. Besides, the call in [2], in [15], in [19], in test [5], in [6] and in [7] was inactive. For the same compound, the compound was called inactive in test [17], in [11] and in test [12].
